# From PubChem BioAssay (EPA / NIEHS)
# The source holds several records for some structures; these can differ, active in one and inactive in another. The source made the active and inactive calls. The calls were made as follows: active = hit-call score of the fitted dose curve at least 0.9, where 1 is the maximum; inactive = score below 0.9.
# Test: ATG_PBREM_CIS: Attagene CIS-FACTORIAL HepG2 Assay for human Phenobarbital-responsive Enhancer Module (PBREM) (AID 2282955)
# Details: HepG2 PBREM cis-reporter, Attagene multiplexed transcription; actives raise or lower the signal
# Experimental: ATG_CIS is a cell-based, multiplexed-readout assay that uses HepG2, a human liver cell line, with measurements taken at 24 hours after chemical dosing in a 24-well plate.ATG_PBREM_CIS is one of 52 assay component(s) measured or calculated from the ATG_CIS assay. It is designed to make measurements of mRNA induction, a form of inducible reporter, as detected with fluorescence intensity signals by Reverse transcription polymerase chain reaction (RT-PCR) and Capillary electrophoresis technology.Data from the assay component ATG_PBREM_CIS was analyzed into 1 assay endpoint. This assay endpoint, ATG_PBREM_CIS, was analyzed with bidirectional fitting relative to DMSO as the negative control and baseline of activity. Using a type of inducible reporter, measures of mRNA for gain or loss-of-signal activity can be used to understand the reporter gene at the transcription factor-level as they relate to the gene NR1I3. Furthermore, this assay endpoint can be referred to as a primary readout, because this assay has produced multiple assay endpoints where this one serves a reporter gene function. To generalize the intended target to other relatable targets, this assay endpoint is annotated to the nuclear receptor intended target family, where the subfamily is non-steroidal.
# Human liver HepG2 cells are transiently transfected with multiple reporter transcription units (MRTUs) in 6-well plates using FuGene 6 reagent (Roche; 3 ml FuGene/1 mg DNA). The MRTU constructs are regulated by a cis-regulating element (promoter). […] A major difference between the CIS and TRANS system is that in CIS activities of endogenous TFs are measured, whereas the TRANS assay evaluates changes in activities of exogenous, chimeric NR-Gal4 proteins. […] At the end of 24 hour incubation, total RNA was isolated using TriZol reagent (Invitrogen). The isolated RNA is then reverse-transcribed using oligo(dT) primer and Mo-MLV reverse transcriptase (Invitrogen) with DNAse I (Ambion) treatment for 30 min. The one-tenth of the produced cDNA was amplified by PCR using Taq DNA polymerase (Invitrogen) and two reporter sequence-specific primers. The PCR products were fluorescently labeled by primer extension with 6-arboxyfluorescein (6-FAM) 5'-labeled reporter sequence-specific primer (2 min at 95 C, 20 s at 68 C and 10 min at 72 C) and these products were digested with 5U of HpaI (New England Biolabs) for 2h at 37 C. The fragments were purified using Qiaquick PCR columns (Qiagen), analyzed on an ABI 3130xL genetic analyzer (Applied Biosystems) with peak positions identified by using a set of X-rhodamine (ROX)-labeled MapMarker1000 molecular weight standards (BioVentures). The raw capillary electrophoresis data was processed using Attagraph software (Attagene).
SMILES,AC50,outcome
Clc1ccc(Nc2nnc(Cc3ccncc3)c3ccccc23)cc1,8.51 µM (active),
O=C(CC(=O)C(F)(F)C(F)(F)C(F)(F)F)c1cccs1,69.7 µM (active),inactive
CC1CCC(CO)CC1 (stereo not given),,inactive
CCOC(=O)c1nc(C(Cl)(Cl)Cl)n(-c2ccc(Cl)cc2Cl)n1,100 µM (active),
CC(C)(C)c1ccc(CCC=O)cc1,,inactive
CCC(C)c1nccnc1OC (stereo not given),,inactive
Nc1ccc(O)c(C(=O)O)c1,,inactive
O=CC(F)(F)C(F)(F)C(F)(F)F,,inactive
CN(C)c1ccc(C(=C2C=CC(=[N+](C)C)C=C2)c2ccccc2)cc1,,inactive
O=S(=O)(c1ccc(OCc2ccccc2)cc1)c1ccccc1O,24.1 µM (active),
O=C(OC(=O)C(F)(F)C(F)(F)F)C(F)(F)C(F)(F)F,,inactive
Oc1c(Cl)ccc(Cl)c1Cl,,inactive
Cc1[nH]nc2c1N=C(c1ccccc1Cl)c1cc([N+](=O)[O-])ccc1N2,,inactive
COc1cccc(O)c1,,inactive
CC1COCc2cc3c(cc21)C(C)(C)C(C)C3(C)C (stereo not given),,inactive
Cc1cncc(C)c1,,inactive
CCCCCCOC(=O)c1ccc(O)cc1,29.8 µM (active),
Cc1cc(C(C)(C)C)c(O)c(C(C)(C)C)c1,,inactive
O=P(O)(O)CCC(F)(F)C(F)(F)C(F)(F)C(F)(F)C(F)(F)C(F)(F)C(F)(F)C(F)(F)F,,inactive

SMILES,AC50,outcome
CCCCCC(C)OC(=O)COc1ccc(Cl)c2cccnc12 (stereo not given),,inactive
O=S(=O)(O)C(F)(F)C(F)(F)C(F)(F)C(F)(F)C(F)(F)C(F)(F)C(F)(F)C(F)(F)C(F)(F)C(F)(F)F,,inactive
C=CC(=O)OCCN(CC)CC,,inactive
Cc1cc(C(=C2C=CC(=Nc3ccc(S(=O)(=O)O)cc3)C=C2)c2ccc(Nc3ccc(S(=O)(=O)O)cc3)cc2)cc(S(=O)(=O)O)c1N,,inactive
c1cnc2c(c1)ccc1cccnc12,100 µM (active),inactive
CCc1cccc(CC)c1NC(=O)C(=O)O,,inactive
Cc1cccc2c1ccc1ccccc12,,inactive
FC(F)(F)C(F)(F)C(F)(F)C(F)(F)I,,inactive
Cc1ccccc1C(OCCN(C)C)c1ccccc1 (stereo not given),,inactive
OCC(CO)(CBr)CBr,,inactive
CCCCCCCCCC=CCC1CC(=O)OC1=O (stereo not given),,inactive
COC(=O)CC(C(C)=O)C(=O)OC (stereo not given),,inactive
c1cc[nH]c1,,inactive
FC(F)=C(F)C(F)(F)C(F)(F)C(F)(F)C(F)F,,inactive
CCCCCCCCCCCCCCC,,inactive
CCCCCCC(C)(C)C(=O)O,,inactive
CC(=O)Nc1ccc(S(N)(=O)=O)cc1,,inactive
CS(=O)(=O)c1ccc([C@@H](CC2CCCC2)C(=O)Nc2cnccn2)cc1Cl,,inactive
Brc1cc(Br)c(Oc2c(Br)cc(Br)c(Br)c2Br)cc1Br,,inactive
